Measurements from ChEMBL document CHEMBL3988442, “University of Dundee, Small-Polar-MMV Screening Library” (2021).
Hit rate of the full screen: of about 38,000 compounds, about 1,200 (3.2%) showed an effect of 50% or more. The median lay at about -58%. The sample as a whole holds a higher share of strong results than the screen did.

System: Plasmodium falciparum
Experiment: Calibr Malaria Delayed Death Assay SOP
Format: functional, organism-based
Set-up: scale not given: in the data most compounds retested in dose-response had high values
Settings: concentration 4.99e-06 (unit not given; other assays of the set use mol/L)

Compound	Percent Effect
COc1cccc(S(=O)(=O)NC(=O)CC2CCCO2)c1 (stereo not given)	-80.63%
CCOC1CC2(CCN(CCO)CC2)c2ccc(C)cc21 (stereo not given)	16.18%
CC(=O)N1CC(C)CN(C(=O)c2cnccn2)c2ccccc21 (stereo not given)	-30.69%
CCS(=O)(=O)N1CCc2c(CN3CCOCC3)cncc2C1.Cl.Cl	-14.39%
COc1ccccc1OCCNC1CCCN(Cc2noc(C)n2)C1 (stereo not given)	19.3%
CCc1ccccc1OCCN1CC[C@@]2(O)CCNC[C@H]2C1	-93.81%
COCCNc1nc(C2CCCC2)nc2c1CCNCC2	52.24%
Cn1cc(N2CCC3(CCCN(Cc4ccoc4)C3)C2=O)cn1 (stereo not given)	-100.7%
Fc1cnc(N2CCCC3(CCN(Cc4ccco4)C3)C2)nc1.O=C(O)C(F)(F)F.O=C(O)C(F)(F)F (stereo not given)	77%
O=C1CC(c2ccc3c(c2)OCO3)c2cnn(C3CCCC3)c2N1 (stereo not given)	-69.51%
COc1ccc2cnn(CC(=O)NC3CCCCC3)c(=O)c2c1OC	-20.95%
Cc1nc(N2CCN(C)CC2)ncc1C(=O)N1CCCCCC1	-28.58%
Cc1nc(C(=O)N2CCN(S(C)(=O)=O)CC2)c(-c2ccccc2)s1	-18.55%
Fc1ccccc1CN1CCCN(c2ncnc3[nH]ccc23)CC1	-95.46%
CC(C)(O)CSCCNC(=O)c1ccc(F)cc1Cl	-61.07%
COCCNC(=O)NCc1ccc(OC(C)C)c(F)c1	-81.14%
CC1CCN(C(=O)c2ccc(N(C)Cc3cnn(C)c3)nc2)CC1	-165.6%
Cc1nc2n(n1)CC(NCc1ccc(Cl)c3cccnc13)CC2 (stereo not given)	12.21%
COc1ccc(CN2CCC(O)(CN3CCCCC3)C2)c(C)c1 (stereo not given)	66.37%
Cc1cccc(NC(=O)c2cccc(OCc3nnnn3C)c2)n1	80.42%
CCc1nc(N2CCC3(CC2)OCCCC3O)ncc1C (stereo not given)	-35.89%
COc1cc(CN2CCCC2)ccc1Oc1ccc2c(c1)CC(CN)O2 (stereo not given)	58.6%
Cc1ncc(CN(C)CC(O)c2ccc(Br)cc2)s1 (stereo not given)	19.44%
CCc1ncc(C(=O)NC(C)(C)C(=O)OC)s1	-64.84%
CC(C)n1ccnc1C1CCN(Cc2ccc(Cl)c(F)c2)CC1	33.02%

Compound	Percent Effect
Cn1cc(Br)c(C(=O)NCCCn2cc(Cl)cn2)n1	-63.62%
CCNc1ccnc(NC2CCN(CC(N)=O)CC2)n1	-56.83%
Cc1ccccc1SCC(=O)NC1CCC(O)CC1 (stereo not given)	-39.35%
OCCN1CCN(CC(O)c2cc(Cl)ccc2Cl)CC1 (stereo not given)	-5.982%
N#CCCCS(=O)(=O)NC1(c2cccc(Cl)c2)CC1	-108.7%
O=C(NC1CCCCC1)c1cc(Br)cnc1N1CCCCC1	-52.51%
CN1CCC(N(C)C[C@H]2CC[C@@H](Cc3cccc(CO)c3)O2)CC1	-136%
Cn1ccnc1CN1CCCN(C(=O)c2ccc3cc[nH]c3c2)CC1	-18.34%
CC(=O)N1CCO[C@@H]2CN(Cc3ccccc3Cl)C[C@@H]2C1.O=C(O)C(F)(F)F	-110.8%
CCc1ccccc1OCCN(C)C(=O)CCN1CCCCO1	2.137%
Cc1cc2cccc(NC(=O)N3CCC(N(C)C)C3)c2o1 (stereo not given)	-83.5%
O=C(c1ccnn1-c1ccc2ccccn12)N1CCOCC1	-129.8%
Cc1c[nH]c(CN(C)C(=O)C(C)(C)NC(=O)c2cccs2)n1	-87.6%
CC(C#N)CSc1ccccc1NCC(=O)NC(C1CC1)C1CC1 (stereo not given)	54.59%
N#Cc1cc(C#N)c(SCC(=O)Nc2ccc(F)cc2)nc1N	66.77%
NCc1n[nH]c(-c2cccc(F)c2)n1	-72.36%
CN(Cc1ccc(N(C)C)cc1)C(=O)NCc1nnc2n1CCC2	-107.1%
Cc1[nH]ncc1C(=O)N1CCCC1c1noc(C2CC2)n1 (stereo not given)	-58.86%
Cc1ncsc1C(=O)NC1CCN(CC(N)=O)CC1	-67.12%
O=C(CC1NC(N2CCc3ccccc32)=NC1=O)Nc1ccc(Cl)cc1 (stereo not given)	-176.9%
O=C(CCc1nnc2ccccn2c1=O)NCc1cccnc1	-35.93%
CC(C)C(NC(=O)NCCNc1ncccn1)c1cccs1 (stereo not given)	-40.63%
O=C(NCc1cc2n(n1)CCCNC2)C1(c2ccccc2)CCCCC1	72.51%
NCCn1cc(C(=O)N2CCCCCC2c2cccc(F)c2)nn1 (stereo not given)	-109.1%
CCn1cc(CNCC(c2ccc(C)s2)N2CCOCC2)cn1 (stereo not given)	64.77%
